# According to PubChem BioAssay:
# Active and inactive are the calls of the source. Unless noted, no rule for the calls is given here.
# How the values were obtained:
# [1] = inhibitors of CD8+ T cell-vesicle binding, pilot screen, LFA-1/ICAM-1 modulator project, MLPCN validation set, flow cytometry (AID 2523;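 active = response below a set limit, under 55% cells CD8-positive and vesicle-bound, and CD8 cells' 90th-percentile brightness under 279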;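 as to vesicle binding response: mean PE anti-B7-1 fluorescence of CD8+ cells relative to row control; 100% = QL9-loaded vesicles with DMSO vehicle in the same plate row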); settings: 2C mouse CD8+ T cells, at 7 µM, stronger effect = lower value; double positive events: measured here: CD8+/vesicle+ event percentage
# [2] = target: Integrin beta-1 (Homo sapiens) + Integrin alpha-4 (Homo sapiens) (UniProt P13612+P05556); assay: inhibition of HUTS-21 binding to VLA-4, pilot screen, VLA-4 allosteric modulator project, U937 cells, HUTS-21 mAb, flow cytometry, validation set (AID 2674;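 active = inhibition above 50%, about 3 SD of the validation set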;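 also: antibody binding induced by the VLA-4 ligand LDV present at three times its Kd; 0% = LDV ligand with antibody and no compound and 100% = antibody without LDV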); settings: HUTS-21 LIBS mAb binding, at 6.7 µM, stronger effect = higher value
# [3] = superoxide lowering in aged yeast cells, pilot screen, validation compound set (AID 2706;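 active = superoxide response below 65% of plate, a cut near 3 SD across the whole screen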;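 also: yeast exposed to compound for one week at 30 degrees C before staining; 100% = mean of all compound wells on the same plate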); settings: S. cerevisiae aging, superoxide DHE fluorescence; at 10 µM; stronger effect = lower value
# [4] = target: Beta-adrenergic receptor kinase 1 (Homo sapiens) (UniProt P25098); assay: GRK2 binders displacing RNA aptamer, biochemical, validation, human GRK2, bead flow cytometry (AID 488806;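 active = aptamer binding inhibition above 30%, about 3 SD of noise from non-fluorescent compounds; inactive = inhibition at or below 30%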); settings: bead-bound GRK2, FAM-aptamer displacement, at 10 µM, stronger effect = higher value
# [5] = target: AP-2 complex subunit beta (Homo sapiens) (UniProt P63010); assay: inhibitors of arrestin peptide binding to AP2, pilot screen, biochemical, validation set, GST-AP2 beads, flow cytometry (AID 504541;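 active = inhibition above 54%, about 3 SD of non-fluorescent compounds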;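 also: AP2 carries R879A mutation and is captured from E. coli lysate; bead-bound FITC arrestin peptide fluorescence measuring arrestin peptide binding to AP2; 0% = DMSO wells and 100% = excess unlabeled arrestin peptide control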); settings: FITC arrestin peptide, at 10 µM, stronger effect = higher value
# [6] = yeast V-ATPase proton transport modulators, S. cerevisiae, pHLuorin, HTS validation (AID 504600; in the data active = response above about 15%;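 also: plate controls were DMSO for no effect and reference compound for full effect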); settings: S. cerevisiae pHLuorin cytosolic pH, at 10 µM, stronger effect = higher value
# [7] = system: anti-desmoglein-3 scFv antibody binding to human DSG3; assay: inhibitors of anti-DSG3 scFv binding to DSG3, pilot screen, biochemical, validation compound set, bead-based, flow cytometry (AID 588368;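 active = binding below the plate cutoff, the plate median minus 3 SD, with a reading above zero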;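 also: signal is the median channel fluorescence of bead-bound GFP antibody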); settings: Protein G beads, DSG3-Fc, scFv-GFP binding, at 10 µM, stronger effect = lower value
# [8] = system: Botulinum neurotoxin type F light chain protease (Clostridium botulinum); assay: Botulinum neurotoxin type F light chain protease inhibition, multiplex microsphere flow cytometry, validation set (AID 588459); settings: multiplex microsphere protease substrate cleavage assay, at 10 µM, stronger effect = higher value
# [9] = target: Botulinum neurotoxin type A (Clostridium botulinum) (UniProt P0DPI0); assay: BoNT/A light chain protease inhibitors, biochemical, multiplex microsphere flow cytometry, validation set (AID 588460); settings: at 10 µM, stronger effect = higher value
# [10] = target: Lethal factor (Bacillus anthracis) (UniProt P15917); assay: Lethal factor protease inhibitors, Bacillus anthracis, multiplex microsphere cleavage assay, validation set (AID 588461); settings: flow cytometry, at 10 µM, stronger effect = higher value
# [11] = inhibitors of fungal efflux pumps CDR1, CDR2, MDR1, pilot screen, validation compound set, multiplex, phenotypic (AID 588506;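 active = efflux inhibition above 0.42, the validation set average plus 4 SD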;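 also: Nile Red retained in cells so higher fluorescence means more efflux inhibition; 0 = negative control wells and 1 = enniatin B 25 µM full block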); settings: S. cerevisiae pump-expressing triplex, Nile Red efflux flow cytometry; at 10 µM; stronger effect = higher value
# [12] = target: ATP-binding cassette sub-family B member 6 (Homo sapiens) (UniProt Q9NP58); assay: ABCB6 transporter inhibitors, pilot screen, K562-ABCB6 cells, flow cytometry, validation set (AID 588550;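 active = inhibition above the screen-wide mean plus 3 SD, about 51%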;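 also: 0% = DMSO wells and 100% = benzethonium chloride 70 µM positive control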); settings: K562-ABCB6 porphyrin accumulation, 1 h, at 10 µM, stronger effect = higher value
# [13] = promoters of myeloid differentiation in arrested cells, primary screen, cell-based, GFP/MAC1 double positive, flow cytometry, validation set (AID 588685;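 active = differentiation response of at least 50%, scaled between solvent and reference control, from cells with both markers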;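 also: compound exposure lasts four days before antibody staining and flow analysis; 0% = DMSO wells and 100% = 5 µM fulvestrant positive control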); settings: ER-HoxA9 marrow cells, stronger effect = higher value
# [14] = RPL19A-GFP modulators, yeast TOR pathway, confirmation, cell-based, S. cerevisiae, flow cytometry, cherry picks, mother/daughter gates (AID 2270;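 active = GFP response below 50% of the DMSO control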); settings: S. cerevisiae RPL19A-GFP strain, 3 h, at 10 µM, stronger effect = lower value, 100 = same GFP as DMSO wells
# [15] = LAP4-GFP expression modulators in yeast, confirmation, cell-based, cherry picks, flow cytometry, mother/daughter gates (AID 2271;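 active = GFP response above 150% of the DMSO control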;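 also: ratio of sample to DMSO plate mean so 100% equals DMSO level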); settings: S. cerevisiae LAP4-GFP strain, 3 h, at 10 µM, stronger effect = higher value
# [16] = modulators of CIT2-GFP expression in yeast, confirmation, S. cerevisiae, GFP fusion, cherry picks, mother/daughter gates (AID 2274;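 active = GFP response above 150% of the DMSO level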); settings: S. cerevisiae CIT2-GFP strain, flow cytometry, 3 h, at 10 µM, stronger effect = higher value
# [17] = measured here: daughter cell gate
# [18] = measured here: mother cell gate
# [19] = measured here: daughter cell gate response
# [20] = measured here: mother cell gate response
# Sequence of AP-2 complex subunit beta (Homo sapiens) (P63010 whole entry, looked up, one chain of several): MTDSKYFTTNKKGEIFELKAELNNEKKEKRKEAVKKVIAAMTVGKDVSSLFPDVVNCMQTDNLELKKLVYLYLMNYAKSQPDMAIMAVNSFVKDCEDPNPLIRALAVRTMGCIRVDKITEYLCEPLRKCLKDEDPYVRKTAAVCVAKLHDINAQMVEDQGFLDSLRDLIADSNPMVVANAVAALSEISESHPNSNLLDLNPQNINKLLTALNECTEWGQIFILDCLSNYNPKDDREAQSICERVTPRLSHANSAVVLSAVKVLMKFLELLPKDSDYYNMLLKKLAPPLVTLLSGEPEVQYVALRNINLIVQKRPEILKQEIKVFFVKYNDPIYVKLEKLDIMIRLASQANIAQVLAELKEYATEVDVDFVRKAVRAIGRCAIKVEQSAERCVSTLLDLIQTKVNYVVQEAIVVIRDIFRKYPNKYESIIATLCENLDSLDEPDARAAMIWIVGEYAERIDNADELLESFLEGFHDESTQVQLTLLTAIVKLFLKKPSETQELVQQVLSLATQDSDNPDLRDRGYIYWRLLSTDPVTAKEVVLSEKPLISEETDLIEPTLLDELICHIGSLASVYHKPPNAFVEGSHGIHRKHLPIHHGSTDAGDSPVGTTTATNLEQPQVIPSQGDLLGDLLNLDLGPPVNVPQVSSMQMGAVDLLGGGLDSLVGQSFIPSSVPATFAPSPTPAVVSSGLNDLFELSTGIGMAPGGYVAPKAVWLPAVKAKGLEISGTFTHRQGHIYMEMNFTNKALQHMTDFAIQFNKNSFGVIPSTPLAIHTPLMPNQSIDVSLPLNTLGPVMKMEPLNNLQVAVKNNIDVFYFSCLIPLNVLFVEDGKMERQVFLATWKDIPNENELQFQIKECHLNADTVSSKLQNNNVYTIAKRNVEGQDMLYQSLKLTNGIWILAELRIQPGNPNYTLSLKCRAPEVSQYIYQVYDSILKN
# Sequence of Beta-adrenergic receptor kinase 1 (Homo sapiens) (P25098 whole entry, looked up): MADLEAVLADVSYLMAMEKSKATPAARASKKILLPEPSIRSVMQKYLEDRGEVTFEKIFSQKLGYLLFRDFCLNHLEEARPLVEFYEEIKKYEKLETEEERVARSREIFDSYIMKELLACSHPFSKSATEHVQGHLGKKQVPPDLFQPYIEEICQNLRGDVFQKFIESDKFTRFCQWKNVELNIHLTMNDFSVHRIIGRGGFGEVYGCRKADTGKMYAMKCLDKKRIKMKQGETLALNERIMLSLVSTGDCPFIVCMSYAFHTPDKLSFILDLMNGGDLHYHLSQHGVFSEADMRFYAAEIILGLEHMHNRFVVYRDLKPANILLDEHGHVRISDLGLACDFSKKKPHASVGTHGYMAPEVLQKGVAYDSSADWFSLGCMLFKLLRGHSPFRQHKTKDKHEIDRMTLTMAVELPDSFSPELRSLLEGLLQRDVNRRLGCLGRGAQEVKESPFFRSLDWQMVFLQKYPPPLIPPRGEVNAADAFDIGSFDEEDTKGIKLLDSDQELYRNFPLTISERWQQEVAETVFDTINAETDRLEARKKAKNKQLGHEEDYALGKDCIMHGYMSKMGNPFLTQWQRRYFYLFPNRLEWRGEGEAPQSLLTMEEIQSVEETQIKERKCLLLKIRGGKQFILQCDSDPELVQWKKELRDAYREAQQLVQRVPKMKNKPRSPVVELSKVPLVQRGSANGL
# Sequence of Botulinum neurotoxin type A (Clostridium botulinum) (P0DPI0 whole entry, looked up): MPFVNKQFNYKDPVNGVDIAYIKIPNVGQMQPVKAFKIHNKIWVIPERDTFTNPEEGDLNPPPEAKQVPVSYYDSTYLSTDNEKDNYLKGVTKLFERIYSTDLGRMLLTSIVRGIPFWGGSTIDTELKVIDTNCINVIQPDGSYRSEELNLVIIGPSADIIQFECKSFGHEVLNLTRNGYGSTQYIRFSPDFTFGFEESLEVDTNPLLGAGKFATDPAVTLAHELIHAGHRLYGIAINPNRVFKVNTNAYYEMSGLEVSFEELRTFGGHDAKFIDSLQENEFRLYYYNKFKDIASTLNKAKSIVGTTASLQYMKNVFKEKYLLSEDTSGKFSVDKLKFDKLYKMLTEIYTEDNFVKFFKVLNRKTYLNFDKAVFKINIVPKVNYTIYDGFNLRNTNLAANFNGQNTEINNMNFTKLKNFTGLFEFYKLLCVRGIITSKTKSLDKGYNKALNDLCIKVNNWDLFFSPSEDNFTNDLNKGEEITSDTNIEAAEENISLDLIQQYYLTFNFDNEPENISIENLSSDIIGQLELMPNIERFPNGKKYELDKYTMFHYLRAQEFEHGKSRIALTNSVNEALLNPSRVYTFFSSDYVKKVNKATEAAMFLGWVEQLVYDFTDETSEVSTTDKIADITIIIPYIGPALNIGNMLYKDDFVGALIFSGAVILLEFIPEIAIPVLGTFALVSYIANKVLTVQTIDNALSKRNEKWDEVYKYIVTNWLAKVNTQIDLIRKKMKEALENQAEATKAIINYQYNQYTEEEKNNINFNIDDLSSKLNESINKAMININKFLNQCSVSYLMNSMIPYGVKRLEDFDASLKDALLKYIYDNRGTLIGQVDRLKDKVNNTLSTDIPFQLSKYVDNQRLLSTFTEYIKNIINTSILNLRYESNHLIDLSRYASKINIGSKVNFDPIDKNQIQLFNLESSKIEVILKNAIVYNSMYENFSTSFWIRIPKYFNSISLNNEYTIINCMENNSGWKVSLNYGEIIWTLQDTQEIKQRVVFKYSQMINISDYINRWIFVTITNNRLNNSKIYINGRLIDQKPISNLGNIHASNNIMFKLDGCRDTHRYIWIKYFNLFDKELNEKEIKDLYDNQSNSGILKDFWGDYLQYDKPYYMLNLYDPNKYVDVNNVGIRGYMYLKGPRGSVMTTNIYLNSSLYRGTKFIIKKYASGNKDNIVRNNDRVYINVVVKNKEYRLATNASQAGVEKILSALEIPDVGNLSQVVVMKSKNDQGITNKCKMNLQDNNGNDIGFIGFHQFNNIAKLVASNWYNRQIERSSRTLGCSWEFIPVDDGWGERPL
# Sequence of Lethal factor (Bacillus anthracis) (P15917 whole entry, looked up): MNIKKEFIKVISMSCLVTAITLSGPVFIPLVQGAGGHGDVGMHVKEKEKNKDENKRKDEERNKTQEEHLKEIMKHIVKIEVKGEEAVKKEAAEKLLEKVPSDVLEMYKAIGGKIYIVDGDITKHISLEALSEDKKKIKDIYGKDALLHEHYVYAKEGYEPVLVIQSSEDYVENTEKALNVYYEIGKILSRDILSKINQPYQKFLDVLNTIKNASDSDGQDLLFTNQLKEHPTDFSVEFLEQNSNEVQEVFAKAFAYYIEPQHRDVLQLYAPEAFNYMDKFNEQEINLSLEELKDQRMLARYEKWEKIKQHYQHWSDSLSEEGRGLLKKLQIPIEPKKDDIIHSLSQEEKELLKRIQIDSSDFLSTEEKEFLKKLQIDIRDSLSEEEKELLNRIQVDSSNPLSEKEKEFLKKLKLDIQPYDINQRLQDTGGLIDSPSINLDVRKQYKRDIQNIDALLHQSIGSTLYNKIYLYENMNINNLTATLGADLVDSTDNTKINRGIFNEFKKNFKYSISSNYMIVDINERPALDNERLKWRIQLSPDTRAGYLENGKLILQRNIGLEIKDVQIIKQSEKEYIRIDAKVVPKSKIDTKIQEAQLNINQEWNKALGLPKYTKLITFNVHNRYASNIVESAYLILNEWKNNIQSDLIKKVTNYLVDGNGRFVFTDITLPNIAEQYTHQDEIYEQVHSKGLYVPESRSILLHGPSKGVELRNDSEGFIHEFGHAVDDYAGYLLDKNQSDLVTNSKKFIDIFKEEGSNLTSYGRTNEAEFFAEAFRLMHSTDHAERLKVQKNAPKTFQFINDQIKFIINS
# Sequence of ATP-binding cassette sub-family B member 6 (Homo sapiens) (Q9NP58 whole entry, looked up): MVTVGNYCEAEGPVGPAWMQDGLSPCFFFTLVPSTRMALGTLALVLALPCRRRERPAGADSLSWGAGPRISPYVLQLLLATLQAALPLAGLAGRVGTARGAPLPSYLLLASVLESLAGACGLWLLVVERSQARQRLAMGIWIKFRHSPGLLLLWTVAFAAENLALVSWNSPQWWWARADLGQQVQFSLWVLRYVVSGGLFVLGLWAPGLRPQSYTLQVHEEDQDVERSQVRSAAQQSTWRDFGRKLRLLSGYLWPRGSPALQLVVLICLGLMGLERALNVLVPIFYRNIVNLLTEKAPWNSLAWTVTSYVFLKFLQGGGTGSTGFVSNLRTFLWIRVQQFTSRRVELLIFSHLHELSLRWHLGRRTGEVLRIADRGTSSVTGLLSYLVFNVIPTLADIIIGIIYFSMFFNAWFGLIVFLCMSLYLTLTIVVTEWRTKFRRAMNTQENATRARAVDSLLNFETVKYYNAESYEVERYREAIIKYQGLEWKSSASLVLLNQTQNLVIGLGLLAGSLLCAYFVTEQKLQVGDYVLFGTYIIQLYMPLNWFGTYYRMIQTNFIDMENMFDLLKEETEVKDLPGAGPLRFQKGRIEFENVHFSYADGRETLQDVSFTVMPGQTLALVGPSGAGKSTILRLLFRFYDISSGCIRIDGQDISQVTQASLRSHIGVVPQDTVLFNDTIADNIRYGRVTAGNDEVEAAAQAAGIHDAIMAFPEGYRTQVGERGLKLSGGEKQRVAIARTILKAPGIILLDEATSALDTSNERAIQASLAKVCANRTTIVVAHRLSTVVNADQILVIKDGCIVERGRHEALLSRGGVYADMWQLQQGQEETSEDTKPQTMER
smiles,measurement,setting,value
Clc1ccc(COC(Cn2ccnc2)c2ccc(Cl)cc2Cl)c(Cl)c1 (centres undefined),double positive events,[1],71.9%
same,vesicle binding response,[1],306% (inactive)
same,inhibition,[2],-1.12% (inactive)
same,superoxide response (% of plate),[3],76.7% (inactive)
same,aptamer binding inhibition,[4],4% (inactive)
same,inhibition,[5],-8.06% (inactive)
same,response,[6],75% (active)
same,binding (% of control),[7],104% (inactive)
same,inhibition,[8],0.4% (inactive)
same,inhibition,[9],-0.5% (inactive)
same,inhibition,[10],-5.1% (inactive)
same,efflux inhibition (fraction of control),[11],0.33 (inactive)
same,inhibition,[12],5% (inactive)
same,differentiation response,[13],-1.05% (inactive)
NCCc1ccc(O)cc1,double positive events,[1],60%
same,vesicle binding response,[1],185% (inactive)
same,inhibition,[2],-2.82% (inactive)
same,superoxide response (% of plate),[3],94.8% (inactive)
same,aptamer binding inhibition,[4],2% (inactive)
same,inhibition,[5],5.64% (inactive)
same,response,[6],5.09% (inactive)
same,binding (% of control),[7],107% (inactive)
same,inhibition,[8],5.4% (inactive)
same,inhibition,[9],0.3% (inactive)
same,inhibition,[10],-8.1% (inactive)
same,efflux inhibition (fraction of control),[11],-0.09 (inactive)
same,inhibition,[12],-2% (inactive)
same,differentiation response,[13],-11.9% (inactive)
CC(=O)Nc1cc([As](=O)(O)O)ccc1O,double positive events,[1],62.8%
same,vesicle binding response,[1],170% (inactive)
same,inhibition,[2],0.59% (inactive)
same,superoxide response (% of plate),[3],92.8% (inactive)
same,aptamer binding inhibition,[4],0% (inactive)
same,inhibition,[5],-6.36% (inactive)
same,response,[6],1.26% (inactive)
same,binding (% of control),[7],101% (inactive)
same,inhibition,[8],1% (inactive)
same,inhibition,[9],-1.3% (inactive)
same,inhibition,[10],5.5% (inactive)
same,efflux inhibition (fraction of control),[11],0 (inactive)
same,inhibition,[12],6% (inactive)
same,differentiation response,[13],-0.06% (inactive)
C[C@]12CCC(=O)C(O)=C1CC[C@@H]1[C@@H]2CC[C@]2(C)C(=O)CC[C@@H]12,GFP response vs DMSO,[14],99.3% (inactive)
same,GFP response vs DMSO,[14]; [17],97.5%
same,GFP response vs DMSO,[14]; [18],99.2%
same,GFP response relative to DMSO,[15],102% (inactive)
same,GFP response relative to DMSO,[15]; [19],102%
same,GFP response relative to DMSO,[15]; [20],103%
same,"GFP response, % of DMSO",[16],104% (inactive)
same,"GFP response, % of DMSO",[16]; [17],103%
same,"GFP response, % of DMSO",[16]; [18],105%
same,double positive events,[1],68.3%
same,vesicle binding response,[1],118% (inactive)
same,inhibition,[2],10.3% (inactive)
same,superoxide response (% of plate),[3],97.5% (inactive)
same,aptamer binding inhibition,[4],1% (inactive)
same,inhibition,[5],0.25% (inactive)
same,response,[6],-1.14% (inactive)
same,binding (% of control),[7],110% (inactive)
same,inhibition,[8],0.8% (inactive)
same,inhibition,[9],-1.4% (inactive)
same,inhibition,[10],-6.6% (inactive)
same,efflux inhibition (fraction of control),[11],-0.17 (inactive)
same,inhibition,[12],21% (inactive)
same,differentiation response,[13],3.28% (inactive)
CC(CCc1ccccc1)NC(C)C(O)c1ccc(O)cc1 (centres undefined),double positive events,[1],49%
same,vesicle binding response,[1],166% (inactive)
same,inhibition,[2],-20.8% (inactive)
same,superoxide response (% of plate),[3],111% (inactive)
same,aptamer binding inhibition,[4],1% (inactive)
same,inhibition,[5],2.09% (inactive)
same,response,[6],5.84% (inactive)
same,binding (% of control),[7],95.4% (inactive)
same,inhibition,[8],-3.5% (inactive)
same,inhibition,[9],-0.8% (inactive)
same,inhibition,[10],-0.5% (inactive)
same,efflux inhibition (fraction of control),[11],-0.28 (inactive)
same,inhibition,[12],10% (inactive)
same,differentiation response,[13],-16.4% (inactive)
CN1C(=O)C(=Cc2ccc(SC3CCCCC3)o2)C(=O)N(C)C1=O,GFP response vs DMSO,[14],95.8% (inactive)
same,GFP response vs DMSO,[14]; [17],98.3%
same,GFP response vs DMSO,[14]; [18],92.3%
same,GFP response relative to DMSO,[15],143% (inactive)
same,GFP response relative to DMSO,[15]; [19],134%
same,GFP response relative to DMSO,[15]; [20],150%
same,"GFP response, % of DMSO",[16],83.5% (inactive)
same,"GFP response, % of DMSO",[16]; [17],84.1%
same,"GFP response, % of DMSO",[16]; [18],77.8%
O=c1c2ccccc2nc2n1CCCN2,inhibition,[8],-4.6% (inactive)
same,inhibition,[9],-2.9% (inactive)
same,inhibition,[10],-7.9% (inactive)
Cc1ccc(C(=O)NCCNC(=O)c2ccccc2)cc1,inhibition,[8],1.3% (inactive)
same,inhibition,[9],0.3% (inactive)
same,inhibition,[10],-1.4% (inactive)
